TRPV1 ag = agonists of human vanilloid receptor 1 (TRPV1); activation, % at 8.33 µM; TRPV1-expressing cells, Fluo-8 calcium influx, agonist mode; actives 0.19% (n = 320,000); in the data active = activation above about 80%; inconclusive = between about 30% and that limit; note: 0% is about no effect
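Cells expressing TRPV1 were dye-loaded with Fluo-8 and read kinetically: 10 s baseline, 3 min after compound (agonist portion), then 2 min after EC20 capsaicin (allosteric enhancer portion). Calcium-bound dye fluorescence at 480/520 nm.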
TRPML1 agonist = activates the human TRPML1 channel | AID 624414 | actives 0.12% (n = 410,000) | activation, % (no concentration beside the values) | Q9GZU1 | TRPML1-expressing cells, Ca2+ dye fluorescence, FDSS; in the data active = activation above about 50%; inconclusive = mostly about 30% to 49%; note: 0% is about no effect
Target sequence (Q9GZU1 whole entry, looked up): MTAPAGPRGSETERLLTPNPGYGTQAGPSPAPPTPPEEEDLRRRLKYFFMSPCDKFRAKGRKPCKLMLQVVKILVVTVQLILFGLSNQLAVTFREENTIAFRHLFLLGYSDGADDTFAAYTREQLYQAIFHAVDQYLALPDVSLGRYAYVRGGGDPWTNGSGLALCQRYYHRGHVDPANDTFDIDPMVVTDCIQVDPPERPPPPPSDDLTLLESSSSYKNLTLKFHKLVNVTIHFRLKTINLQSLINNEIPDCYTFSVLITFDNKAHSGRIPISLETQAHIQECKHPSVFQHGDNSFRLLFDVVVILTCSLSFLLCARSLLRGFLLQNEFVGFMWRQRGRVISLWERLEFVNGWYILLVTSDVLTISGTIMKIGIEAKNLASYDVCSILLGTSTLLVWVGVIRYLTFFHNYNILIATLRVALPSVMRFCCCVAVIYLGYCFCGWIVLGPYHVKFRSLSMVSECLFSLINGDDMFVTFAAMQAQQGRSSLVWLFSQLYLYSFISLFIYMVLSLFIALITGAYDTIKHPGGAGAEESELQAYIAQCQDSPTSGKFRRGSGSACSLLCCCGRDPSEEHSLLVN
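Calcium fluorescence on an FDSS kinetic reader gave the read-out. Tet-induced TRPML1-DL cells were plated overnight, dye-loaded (Ca8 with quencher, 45-90 min, room temperature, dark), then read 110 s after compound addition, and again 110 s after 4uM final 54-4 (EC80).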
TRPV1 PAM = potentiators of human vanilloid receptor 1 (TRPV1) | potentiation, % at 8.33 µM | AID 540277 | Q8NER1 | actives 0.02% (n = 320,000) | TRPV1-expressing cells, Fluo-8 calcium influx, capsaicin EC20 potentiation; in the data active = potentiation above about 80%; inconclusive = between about 30% and that limit; note: 0% is about no effect
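Fluo-8 calcium influx in TRPV1-expressing cells, kinetic read (ex 480/em 520 nm). Compound added and read 3 min for agonist activity, followed by capsaicin at EC20 final and 2 min further read for enhancement.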
TRPML1 inh = inhibitors of human TRPML1 channel; Q9GZU1; TRPML1-inducible cells, Ca2+ dye fluorescence, FDSS; hits give low values; inhibition of EC80 agonist-evoked calcium signal; activity change, negative = inhibition, % (test concentration not listed); actives 0.02% (n = 390,000); in the data active = activity change below about -50%; inconclusive = between about -30% and that limit;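 note: stimulus is agonist 54-4 at its EC80 concentration; % is set by controls: 0 for no effect and ±100 for the full control effect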
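Tet-induced TRPML1-DL cells loaded with Ca8 no-wash calcium dye were read kinetically on FDSS. Compound addition was followed by EC80 agonist 54-4 (4 uM final); inhibition was read over 110 s.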
A-T KAP1 phos = potential ataxia-telangiectasia treatments restoring KAP-1 phosphorylation. Potency, µM (top dose mostly 57.5 µM), for the others: at the highest dose activation, most hits filed as activators. F2112 A-T fibroblasts, KAP-1 phosphorylation AlphaLISA; neocarzinostatin DNA damage 30 min before lysis. actives 0.19% (n = 320,000). AID 485349; active = well fitted activation curve with a large enough effect; inconclusive = small, poorly fitted or top-dose-only effect; inactive = no such curve, though single readings can be large or run the other way; note: potency is the fitted concentration of half-maximal effect; % of control where 0% means no effect; nearly all actives have a fitted effect of over 45% in size
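ATM-like activity read as KAP-1 phosphorylation via AlphaLISA donor/acceptor antibody pairs after lysis and 6 hr at 25C. Cells were ATM-null patient fibroblasts (F2112, hTERT), dosed 60 min, then exposed to the DSB inducer NCS for 30 min.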
Starred values were filed as active, the others as inactive; ? = inconclusive; . = no result given; ! = not active in a repeat. This is a sample that favours compounds with a hit; in the whole collection about 0.41% have one here.

SMILES | TRPV1 ag | TRPML1 agonist | TRPV1 PAM | TRPML1 inh | A-T KAP1 phos
O=C(Nc1ccc(Cl)c(Cl)c1)c1csc(-c2ccccc2)n1 | ? | 1.4 | -12.4 | 9.8 | 6.0%
CCOC(=O)[C@H]1[C@H]2COc3ccc(C)cc3[C@@H]2N2C(=O)c3ccc(C)cc3NC(=O)[C@@]12C | ? | 1.2 | -27.6 | -5.2 | -7.5%
Clc1ccccc1N1CCN(c2ncnc3c2c(-c2ccccc2)cn3-c2ccccc2)CC1 | . | 59.5* | . | -3.2 | .
CCN1CCCC1CNS(=O)(=O)c1ccc(Br)cc1 (centres undefined) | -0.4 | . | -7.0 | . | 2.82µM*
CCOC(=O)c1ccc(NC(=O)/C=C/c2cccs2)cc1 | 83.8* | 2.8 | 2.1 | 18.5 | -6.0%
Cn1cc(/C=C/c2ccnc3ccccc23)c2ccccc21 | . | 10.7 | . | . | .
CC1CC(C)(C)N(C(=O)CN2C(=O)c3ccccc3C2=O)c2ccccc21 (centres undefined) | 23.4 | 94.0* | -9.4 | -14.9 | 1.0%
C/C(=C1/C=Nc2ccccc21)c1ccc(N(C)C)cc1 | . | -0.3 | . | . | .
Cc1ccc(Nc2ccc(C(N)=O)cc2[N+](=O)[O-])cc1C | -10.0 | 2.8 | 10.6 | 13.2 | 25.1µM*
COC(=O)c1ccccc1-c1ccc(/C=N/NC(=O)c2cc3ccccc3o2)o1 | 5.2 | 1.3 | 22.4 | 9.6 | 8.0%
COC(=O)N1C(=O)[C@](Cc2ccccc2)(c2ccccc2)N1C(=O)OC | 5.8 | -0.6 | -17.2 | -3.1 | 39.8µM*
CCN(CC)S(=O)(=O)c1ccc(/C=C/C(=O)O)cc1 | 0.6 | 1.3 | -3.5 | ? | 5.6%
Cc1ccc(N2C(N)=C(C#N)C(c3ccsc3)C3=C2CC(C)(C)CC3=O)cc1 (centres undefined) | 2.4 | 57.2* | -8.2 | -2.1 | 6.1%
Cc1cc(N2CCOCC2)nc(NCc2ccccc2)n1 | 15.6 | 79.9* | -17.9 | -6.7 | 25.5%
NS(=O)(=O)c1ccc(NC(=O)/C=C/c2cccs2)cc1 | ? | 0.5 | -19.9 | 2.1 | 18.2%
CCCCn1nc(NC(=O)COC)c2cc3ccc(C)cc3nc21 | 88.8* | 1.8 | -22.4 | -11.4 | 47.7%
CCN1/C(=C/C=C/c2oc3ccc(-c4ccccc4)cc3[n+]2CC)Oc2ccc(-c3ccccc3)cc21 | 105.4* | 80.1* | ? | -15.9 | 20.3%
CCCCOc1ccc(CC(=O)N(C)O)cc1 | . | -1.2 | . | . | .
O=C(C[N+]12CN3CN(CN(C3)C1)C2)c1ccc(I)cc1 | . | -0.1 | . | . | .
Cc1cc(N(C)C)cc(C)c1/C=C/c1ccnc2ccccc12 | . | 4.5 | . | . | .
COc1ccc(NC(=O)CN(C)S(=O)(=O)c2ccc3c(c2)c(=O)n(C)c(=O)n3C)cc1 | 0.5 | 0.2 | 13.4 | -87.2*! | 2.9%
CC(=O)Nc1ccc(Nc2ncnc3c2cnn3-c2cccc(C)c2)cc1 | -2.8 | -1.2 | 10.7 | 4.2 | 6.1%
O=c1cc(-c2cccs2)oc2ccc(Cl)cc12 | 22.6 | 0.0 | -18.7 | 0.6 | 6.8%
C=C1C=C(C)n2ncc(C(=O)Nc3ccc(C)cn3)c2N1 | . | -0.1 | . | . | .
COc1cc(CCC(=O)OCC(=O)N2CCc3ccccc32)cc(OC)c1OC | -3.6 | 0.7 | 0.2 | 3.0 | 8.91µM*
SMILES | TRPV1 ag | TRPML1 agonist | TRPV1 PAM | TRPML1 inh | A-T KAP1 phos
CCN(CCCNC(=O)c1cn(CC)c2ccc(S(=O)(=O)N(C)C)cc2c1=O)c1cccc(C)c1 | 109.5* | -0.6 | -2.5 | -4.4 | 7.2%
COc1cccc(/C=N/Nc2nc(Nc3ccccc3)nc(-n3nc(C)cc3C)n2)c1O | 0.5 | 1.3 | 6.9 | -52.4* | 1.6%
Cc1ccc(O)c(C(=O)/C=C/c2ccc3c(c2)OCCCO3)c1 | 2.6 | 1.3 | 7.0 | -8.2 | 15.8µM*
COCCN(C(=S)Nc1cccc(C)c1C)C(C)c1ccco1 (centres undefined) | 12.9 | -1.1 | -25.0 | 10.9 | 2.5%
CCN1/C(=C/C=C/c2sc3ccccc3[n+]2CC)Sc2ccccc21 | -3.8 | -0.3 | 10.8 | -4.0 | 9.8%
CC(OC(=O)C1CCN(S(=O)(=O)c2ccc(C(C)(C)C)cc2)CC1)C(=O)N1CCOCC1 (centres undefined) | 0.7 | -0.9 | 1.2 | -10.7 | -0.3%
Cc1ccc(-c2csc3ncnc(Sc4nnnn4-c4ccccc4)c23)cc1 | . | -0.3 | . | . | .
COc1ccccc1/C=C/c1ccnc2ccccc12 | . | -1.0 | . | . | .
CCOc1ccc(/C=C/c2ccc3ccccc3n2)cc1OCC | . | 6.3 | . | . | .

Screening results: PubChem, National Center for Advancing Translational Sciences (NCATS)
